From PubChem BioAssay AID493169 (National Center for Advancing Translational Sciences (NCATS), 2011)
Results filed as inconclusive are left out. Values without a mark were called inactive. The source made the active and inactive calls. Calls follow the shape of the dose curve; as a rule, active = well fitted inhibition curve with a large enough effect; inconclusive = small, poorly fitted or top-dose-only effect; inactive = flat fitted curve, though single readings scatter.

Experiment: CHOP2 Reporter Counterscreen Assay for Inhibitors of Ubiquitin-specific Protease USP2a;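 also: activated enterokinase alone at 50 pM in a cell-free format rather than USP2a or CHOP2; nearly all actives have a fitted effect of over 55% in size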
Conditions: purified enterokinase, fluorogenic substrate, 485/531 nm; series mostly up to 38.3 µM; activity change, negative = inhibition: at the top concentration
In short: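 Fluorescence (485/531 nm) read 10 min after adding 25nM reporter substrate to 50 pM activated EK preincubated 30 min RT with compound; Tris pH 8.0/CaCl2/CHAPS buffer. Data normalized to buffer-alone inhibition; concentration-response curves fitted.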
% is scaled to controls: 0 for no effect and ±100 for the full control effect; potency is read from the fitted curve at half-maximal effect.

Point of comparison: COc1ccccc1C1NC(c2ccccc2OC)C(C)C(=O)C1C (stereo not given), “activity change, negative = inhibition” value 3.82%. Against it:
- CC(C)c1ccc(C2=C(O)c3ccccc3C(=O)C2=O)cc1 — lower, 0.933%
- CCCC(=O)Nc1ccc(N2CCN(C(=O)c3cc4ccccc4o3)CC2)cc1 — higher, 5.53%
- O=C(Nc1ccccc1)c1cc(Cl)nc2ccccc12 — lower, 2.73%
- Cc1ccccc1OCc1nc2ccccc2c(=O)n1N — lower, 1.37%
- Cc1ccc(C(=O)N/C(=C/c2cccs2)C(=O)NCc2ccco2)cc1 — lower, 2.96%
- O=C(NCC(c1cccnc1)N1CCN(c2ccc(F)cc2)CC1)OCc1ccccc1 (stereo not given) — higher, 4.77%
- O=C(NNC(=O)c1cc2ccccc2cc1O)Nc1ccccc1F — lower, 0.199%
- CCOC(=O)N1CCN(C(=O)c2cc3c(ccc4ccccc43)oc2=O)CC1 — lower, -1.78%
- CCn1cc(C(=O)N2CCOCC2)c(=O)c2cc(S(=O)(=O)N(C)C)ccc21 — higher, 5.99%
- COc1ccc(C(=O)C[N+]2(C)CCOCC2)cc1 — higher, 6.58%
- COc1ccc(C(=O)Nc2ccc(N3CCCC3)cc2)cc1OC — lower, 0.701%
- O=C(c1ccccc1N(Cc1ccccc1)S(=O)(=O)c1ccccc1)N1CCOCC1 — lower, -0.49%
- CC(=O)N1CCCc2cc(S(=O)(=O)CCC(=O)N3CCN(c4cccc(C)c4)C(C)C3)ccc21 (stereo not given) — lower, -0.373%
- CN(c1cccc(NC(=O)Nc2cccc(Cl)c2)c1)S(C)(=O)=O — lower, -0.746%
- Nc1nc(NCCO)nc(NCC2CCCO2)c1[N+](=O)[O-] (stereo not given) — lower, 2.32%
- Cc1cc(C(=O)CSc2nnc(Nc3ccccc3F)s2)c(C)n1CC1CCCO1 (stereo not given) — lower, -1.76%
- Cc1noc(NS(=O)(=O)c2ccc(N3CC(O)=C(c4ccccc4)C3=N)cc2)c1C — lower, 0.63%
- Cc1ccc(Nc2nc(N)nc(CN3CCN(C(=O)c4ccco4)CC3)n2)cc1Cl — lower, -5.49%
- O=C(CCSCc1ccc(Cl)cc1)NCCc1ccccc1 — lower, -0.319%
- COc1ccc(O)c(-c2cc(-c3ccc(F)cc3)n[nH]2)c1 — lower, -5.03%
- CCOc1cc(/C=C/c2nc3cc(C)c(C)cc3s2)ccc1OCC(=O)N1CCOCC1 — lower, 2.17%
- O=C(N/N=C/C=C/c1ccccc1)c1ccncc1 — higher, 6.48%
- CCn1nnnc1SCC(=O)Nc1cccc(C)n1 — higher, 6.12%
- COc1cc(/C=C/C(=O)OCC(=O)NC(=O)NCc2ccco2)ccc1OC(F)F — lower, -19.8%
- Cc1cc(NC(=O)c2cccc(S(=O)(=O)N(C)C)c2)n(-c2ccccn2)n1 — lower, -1.67%
- Cc1ccc(C)c(S(=O)(=O)c2c(N)n(/N=C/c3ccco3)c3nc4ccccc4nc23)c1 — higher, 16.7%
- O=C(c1cccc(F)c1)N1CCN(S(=O)(=O)c2ccccc2)CC1 — lower, 3.3%
- Cc1ccc(S(=O)(=O)Nc2ccccc2-c2ccccc2NS(=O)(=O)c2ccc(C)cc2)cc1 — lower, -20.3%
- COc1ccccc1NC(=O)N1CCN(c2ccccn2)CC1 — lower, 0.312%
- CC1(C(=O)O)Sc2[nH]c(=O)sc2C2c3ccccc3OC(=O)C21 (stereo not given) — lower, -1.3%
- COC(=O)c1ccccc1NC(=O)CSc1nc(O)cc(=O)n1C1CCCC1 — lower, -3.97%
- CC1=C(C(=O)OC(C)C)C(C)C(C(=O)OC(C)C)=C(C)N1 — lower, 1.59%

With CN=c1scc(-c2ccccc2F)n1/N=C/c1ccc(O)c(O)c1O the Potency was 10 µM (active).
In the case of CC(C)c1ccc(Nc2nnc(SCC(=O)c3nnc(-c4ccccc4)o3)s2)cc1, the Potency is reported as 5.01 µM (active).
With O=C1Nc2ccccc2SC(c2ccccc2)C1O (stereo not given) the Potency was 7.94 µM (active).
In the case of Cn1c(=O)c(C(=O)Nc2ncccc2O)c(O)c2ccccc21, the Potency is reported as 10 µM (active).
With COc1ccc(S(=O)(=O)NCCSCc2ccco2)cc1OC the Potency was 10 µM (active).
With CCCCCCCCCCOC(=O)Cn1c(COc2ccc(OC)cc2)[n+](C)c2ccccc21 the Potency was 10 µM (active).
With O=C1/C(=C/C=C/c2ccco2)SC(=S)N1c1ccc(O)cc1 the Potency was 2.82 µM (active).
